Laboratory results reported in PubChem BioAssay (Tox21).
Inconclusive results are not listed. Activity calls are given as the source filed them. Unless noted, the call rests on the fitted dose curve.

How the values were obtained:
[1] = Nuclear factor erythroid 2-related factor 2/antioxidant responsive element (Nrf2/ARE) small molecule agonists: qHTS cell viability counter screen in human keratinocytes (AID 1919968; active means well fitted curve in the direction sought with a large enough effect in the repeat runs; an effect the other way counts as inactive or inconclusive; further: nearly all actives have a fitted effect of over 55% in size; further: potency means the concentration at half of the fitted maximal effect)
In short: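 HaCaT ARE reporter line, 1,500 cells/well; 5 h settle, 37 C/5% CO2; cpd in DMSO pinned; 23 h exposure; CellTiter-Fluor, 1 h; fluorescence.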

[2] = Nuclear factor erythroid 2-related factor 2/antioxidant responsive element (Nrf2/ARE) small molecule agonists: luciferase reporter gene qHTS assay in human keratinocytes (AID 1919969); further: nearly all actives have a fitted effect of over 35% in size; further: potency means the concentration at half of the fitted maximal effect
[3] = molecular target: Gonadotropin-releasing hormone receptor (Homo sapiens) (UniProt P30968); experiment: Human gonadotropin-releasing hormone receptor (GnRHR) small molecule agonists, calcium flux assay in GnRHR-HEK293 cells (AID 1920063); further: nearly all actives have a fitted effect of over 35% in size
Gonadotropin-releasing hormone receptor (Homo sapiens), sequence (P30968 whole entry, looked up): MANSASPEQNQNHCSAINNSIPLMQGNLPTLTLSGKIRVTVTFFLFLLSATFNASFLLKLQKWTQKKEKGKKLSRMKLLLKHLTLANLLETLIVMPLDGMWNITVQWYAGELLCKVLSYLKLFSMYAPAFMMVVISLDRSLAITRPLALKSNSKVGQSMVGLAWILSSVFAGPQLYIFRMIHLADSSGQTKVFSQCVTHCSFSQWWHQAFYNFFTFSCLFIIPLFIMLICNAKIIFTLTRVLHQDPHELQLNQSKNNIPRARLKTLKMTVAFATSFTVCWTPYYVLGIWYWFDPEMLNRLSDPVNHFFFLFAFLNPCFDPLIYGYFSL
In short: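 GnRHR-HEK293, 1500 cells/well, 18 h 37 C/5% CO2; Ca dye 1 h 37 C; cpd pinned (DMSO), agonist mode; kinetic FL 480/540, 3 min, 1 s reads; 15 conc, n=3.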

[4] = molecular target: KiSS-1 receptor (Homo sapiens) (UniProt Q969F8); experiment: Human kisspeptin (KISS1R) small molecule agonists, calcium flux assay in KISS1R-HEK293 cells (AID 1920064; active means well fitted curve in the direction sought with a large enough effect in the repeat runs; an effect the other way counts as inactive or inconclusive)
KiSS-1 receptor (Homo sapiens), sequence (Q969F8 whole entry, looked up): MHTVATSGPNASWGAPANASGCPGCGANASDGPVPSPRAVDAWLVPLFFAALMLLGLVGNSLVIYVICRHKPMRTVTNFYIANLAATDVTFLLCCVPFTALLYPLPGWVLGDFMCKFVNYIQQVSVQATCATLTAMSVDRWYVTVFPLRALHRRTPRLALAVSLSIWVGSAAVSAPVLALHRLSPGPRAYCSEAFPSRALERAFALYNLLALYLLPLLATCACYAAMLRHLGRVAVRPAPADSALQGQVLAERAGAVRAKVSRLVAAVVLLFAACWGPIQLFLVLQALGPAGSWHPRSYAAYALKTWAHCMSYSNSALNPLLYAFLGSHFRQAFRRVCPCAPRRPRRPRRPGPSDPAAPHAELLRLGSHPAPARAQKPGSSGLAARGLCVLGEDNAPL
In short: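 Stable human KISS1R HEK293 line; 18 h plating, 37 C/5% CO2; calcium dye 1 h 37 C; compound pin transfer; kinetic fluorescence Ex/Em 480/540, 3 min.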

[5] = G protein-coupled receptor (GPCR) small molecule agonists, calcium flux assay: HEK293 wild type cell line counter screen (AID 1920065)
In short: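 Kinetic fluorescence at Ex/Em 480/540, recorded every second over 3 min, served as the read-out after compound addition. Each compound was tested at 15 concentrations in triplicate on cells pre-loaded with calcium dye for 1 h.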

[6] = p53 small molecule agonists, cell-based qHTS assay with human liver microsomes (AID 1963577);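 further: p53 response element beta-lactamase reporter cells with liver microsomes plus NADPH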
In short: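 p53RE-bla cells; 5 h settle, 37 C/5% CO2; cpd + HLM 0.5 mg/mL + NADPH 0.5 mg/mL (final); 16 h 37 C; LiveBLAzer 2 h RT dark; fluorescence readout.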

[7] = p53 small molecule agonists, cell-based qHTS assay with rat liver microsomes (AID 1963578)
In short: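 Rat liver microsome activation: microsomes 0.5 mg/mL, NADPH 0.5 mg/mL final; p53RE-bla cells, 16 h 37 C; LiveBLAzer readout, 2 h RT dark.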

[8] = p53 small molecule agonists, cell-based qHTS assay with human liver microsomes: qHTS cell viability counter screen (AID 1963579); further: nearly all actives have a fitted effect of over 45% in size; further: potency means the concentration at half of the fitted maximal effect
In short: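 Luminescent CellTiter-Glo read-out, 30 min at room temperature, gauged cytotoxicity in p53RE-bla cells exposed 16 h at 37 C to DMSO-dissolved compounds with metabolic activation by human liver microsomes and NADPH, each 0.5 mg/mL final.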

[9] = p53 small molecule agonists, cell-based qHTS assay with rat liver microsomes: qHTS cell viability counter screen (AID 1963580); further: nearly all actives have a fitted effect of over 45% in size; further: potency means the concentration at half of the fitted maximal effect
In short: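 In HCT-116 cells carrying a p53 response element-bla reporter, compounds were metabolically activated in situ by rat liver microsomes with NADPH over 16 h. Cell ATP content then served as the cytotoxicity measure.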

[10] = p53 small molecule agonists, cell-based qHTS assay: qHTS cell viability counter screen (AID 1963581); further: nearly all actives have a fitted effect of over 45% in size; further: potency means the concentration at half of the fitted maximal effect
In short: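 HCT-116 p53RE-bla cells, 4,000/well, plated 5 h before compound pin transfer; 16 h at 37 C; bla substrate 2 h RT; then CellTiter-Glo, 30 min RT, luminescence.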

[11] = molecular target: 5-hydroxytryptamine receptor 2A (Homo sapiens) (UniProt P28223); experiment: 5-hydroxytryptamine receptor 2A (HTR2A) small molecule antagonists, cell-based qHTS assay (AID 1963586); further: nearly all actives have a fitted effect of over 45% in size; further: potency means the concentration at half of the fitted maximal effect
5-hydroxytryptamine receptor 2A (Homo sapiens), sequence (P28223 whole entry, looked up): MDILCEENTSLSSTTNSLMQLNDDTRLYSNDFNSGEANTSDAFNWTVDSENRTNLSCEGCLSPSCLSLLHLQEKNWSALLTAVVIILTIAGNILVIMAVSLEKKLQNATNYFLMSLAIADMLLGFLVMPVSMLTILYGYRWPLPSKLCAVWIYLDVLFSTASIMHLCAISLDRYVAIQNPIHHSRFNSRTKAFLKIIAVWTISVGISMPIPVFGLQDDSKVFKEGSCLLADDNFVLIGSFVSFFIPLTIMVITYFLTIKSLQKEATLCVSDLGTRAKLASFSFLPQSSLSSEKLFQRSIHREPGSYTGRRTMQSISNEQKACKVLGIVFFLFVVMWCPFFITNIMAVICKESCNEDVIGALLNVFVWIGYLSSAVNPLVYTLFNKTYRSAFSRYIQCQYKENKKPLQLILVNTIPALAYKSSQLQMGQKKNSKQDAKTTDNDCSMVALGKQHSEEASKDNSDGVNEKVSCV
In short: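 Antagonist-mode intracellular calcium assay: DOI (4 nM) added after 5 min compound pre-incubation at room temperature to dye-loaded HTR2A-CHO cells. Fluorescence followed for 3 min, sampled every second.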

[12] = molecular target: 5-hydroxytryptamine receptor 2A (Homo sapiens) (UniProt P28223); experiment: 5-hydroxytryptamine receptor 2A (HTR2A) small molecule agonists, cell-based qHTS assay (AID 1963587); further: nearly all actives have a fitted effect of over 30% in size
In short: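 HTR2A-CHO cells, plated 18 h at 37 C/5% CO2, dye-loaded 1 h at 37 C; compounds in DMSO added by pin tool (agonist mode). Intracellular calcium flux read as kinetic fluorescence on FDSS over 2 min at 1 s intervals.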

[13] = molecular target: Muscarinic acetylcholine receptor M1 (Homo sapiens) (UniProt P11229); experiment: Cholinergic receptor muscarinic 1 (CHRM1) small molecule antagonists, cell-based qHTS assay (AID 1963588); further: nearly all actives have a fitted effect of over 40% in size; further: potency means the concentration at half of the fitted maximal effect
Muscarinic acetylcholine receptor M1 (Homo sapiens), sequence (P11229 whole entry, looked up): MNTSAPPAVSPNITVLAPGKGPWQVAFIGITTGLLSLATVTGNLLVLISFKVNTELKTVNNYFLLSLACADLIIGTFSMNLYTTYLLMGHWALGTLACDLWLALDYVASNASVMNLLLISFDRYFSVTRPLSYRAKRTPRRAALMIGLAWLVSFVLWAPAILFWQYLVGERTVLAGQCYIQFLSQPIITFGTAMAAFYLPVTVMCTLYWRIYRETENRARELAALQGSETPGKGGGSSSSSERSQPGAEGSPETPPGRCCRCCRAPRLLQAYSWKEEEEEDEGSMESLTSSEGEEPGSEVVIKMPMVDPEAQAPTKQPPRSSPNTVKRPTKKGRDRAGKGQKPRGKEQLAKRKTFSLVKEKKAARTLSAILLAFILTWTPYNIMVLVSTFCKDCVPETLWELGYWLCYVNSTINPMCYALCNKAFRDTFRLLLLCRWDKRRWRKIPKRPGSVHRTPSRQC
In short: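 CHRM1-CHO calcium-flux assay, antagonist mode. Cells were seeded 18 h, dye-loaded 1 h at 37 C and given compound for 5 min at RT, then acetylcholine was added at 50nM. FDSS fluorescence was read 3 min; 15 concentrations, three runs.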

[14] = molecular target: Muscarinic acetylcholine receptor M1 (Homo sapiens) (UniProt P11229); experiment: Cholinergic receptor muscarinic 1 (CHRM1) small molecule agonists, cell-based qHTS assay (AID 1963589); further: nearly all actives have a fitted effect of over 35% in size
In short: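 Human M1 in stable CHO line; 18 h plating, 1 h dye load 37 C; cpd added (agonist mode); Ca2+ fluorescence kinetic read, 1 s intervals; 15 conc, 3 runs.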

[15] = molecular target: Beta-2 adrenergic receptor (Homo sapiens) (UniProt P07550); experiment: Adrenergic beta2 receptor (ADRB2) small molecule antagonists, cell-based qHTS assay (AID 1963592); further: series mostly up to about 92 µM; nearly all actives have a fitted effect of over 50% in size
Beta-2 adrenergic receptor (Homo sapiens), sequence (P07550 whole entry, looked up): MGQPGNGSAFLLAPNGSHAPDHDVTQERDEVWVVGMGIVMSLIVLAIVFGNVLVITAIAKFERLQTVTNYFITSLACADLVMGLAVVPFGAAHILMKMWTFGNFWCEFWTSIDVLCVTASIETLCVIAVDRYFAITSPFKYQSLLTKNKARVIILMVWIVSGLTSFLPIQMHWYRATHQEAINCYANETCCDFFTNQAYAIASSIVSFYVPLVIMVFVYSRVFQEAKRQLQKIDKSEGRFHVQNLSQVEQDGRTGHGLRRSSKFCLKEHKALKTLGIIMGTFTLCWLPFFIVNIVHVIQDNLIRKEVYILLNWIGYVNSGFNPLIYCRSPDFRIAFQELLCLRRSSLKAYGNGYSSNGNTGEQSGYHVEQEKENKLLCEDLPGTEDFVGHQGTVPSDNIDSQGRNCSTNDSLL
In short: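 Cells (CHO, stable ADRB2 overexpression) incubated 18-20hr at 37C; compounds added from DMSO; agonist mix (1nM isoproterenol, 100uM IBMX, 25uM Ro-20-1724) added; 0.5hr RT; d2-cAMP and anti-cAMP-cryptate added; 1hr RT; 665/615 nm read.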

[16] = molecular target: Beta-2 adrenergic receptor (Homo sapiens) (UniProt P07550); experiment: Adrenergic beta2 receptor (ADRB2) small molecule agonists, cell-based qHTS assay (AID 1963593); further: potency means the concentration at half of the fitted maximal effect
In short: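 CHO cells stably over-expressing ADRB2 were plated overnight at 37C, then dosed with compounds plus a stimulation mix containing 100uM IBMX and 25uM Ro-20-1724 for 0.5hr at room temperature. cAMP was measured by HTRF competition, 1hr.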

[17] = molecular target: D(2) dopamine receptor (Homo sapiens) (UniProt P14416); experiment: Dopamine D2 receptor (DRD2) small molecule agonists, cell-based qHTS assay (AID 1963594); further: nearly all actives have a fitted effect of over 35% in size
D(2) dopamine receptor (Homo sapiens), sequence (P14416 whole entry, looked up): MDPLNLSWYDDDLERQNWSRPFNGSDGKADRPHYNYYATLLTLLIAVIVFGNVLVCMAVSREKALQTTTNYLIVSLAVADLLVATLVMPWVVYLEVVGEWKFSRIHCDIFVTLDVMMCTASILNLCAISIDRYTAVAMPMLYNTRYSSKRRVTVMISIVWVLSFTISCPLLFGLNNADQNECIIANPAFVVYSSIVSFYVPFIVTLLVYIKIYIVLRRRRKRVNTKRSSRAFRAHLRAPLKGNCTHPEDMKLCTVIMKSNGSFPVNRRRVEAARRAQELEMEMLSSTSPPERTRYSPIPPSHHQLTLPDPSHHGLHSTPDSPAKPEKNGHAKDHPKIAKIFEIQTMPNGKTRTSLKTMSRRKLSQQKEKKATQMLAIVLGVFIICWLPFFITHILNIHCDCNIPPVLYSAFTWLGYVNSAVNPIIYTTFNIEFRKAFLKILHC
In short: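 HEK293 cells stably expressing DRD2 were cultured 24 h at 37 C, then given Ro20-1724 (0.1 mM final) and compounds for 10 min at room temperature. NKH477 (200nM) was then added for 30 min. cAMP was read by HTRF.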

[18] = molecular target: D(2) dopamine receptor (Homo sapiens) (UniProt P14416); experiment: Dopamine D2 receptor (DRD2) small molecule antagonists, cell-based qHTS assay (AID 1963595; active means well fitted inhibition curve with a large enough effect in the signal ratio in the repeat runs, with a control signal flat; the % refers to the signal ratio; further: potency means the concentration at half of the fitted maximal effect)
In short: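 Cells were plated and grown for 24 h at 37 °C. Ro20-1724 (0.1 mM final) went in first, then compound for 10 min. NKH477 (200 nM) with quinpirole (12 nM) followed for 30 min at RT, then HTRF detection reagents for 1 h.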

[19] = cAMP Responsive Elements (CRE) small molecule antagonists, cell-based qHTS assay (AID 1963591; active means well fitted inhibition curve with a large enough effect in the signal ratio in the repeat runs, not every such curve was filed as active; the % refers to the signal ratio)
In short: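 Beta-lactamase reporter read by FRET substrate (LiveBLAzer B/G) after 2 h at room temperature. CRE-bla HEK293T cells had received compound plus 0.25 uM (final) NKH477 for 3 h at 37 °C.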

[20] = cAMP Responsive Elements (CRE) small molecule agonists, cell-based qHTS assay (AID 1963590)
In short: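 HEK 293T CRE-bla, 2,000 cells/well, 18 h preincubation 37 C/5% CO2; cpds (DMSO) pinned, 3 h; LiveBLAzer B/G FRET substrate, 2 h RT.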

Measured: Potency

Nc1cc(C(F)(F)F)ccc1S
inactive: [3] | [4] | [5] | [6] | [7] | [8] | [9] | [10] | [11] | [12] | [13] | [14] | [15] | [16] | [17] | [18]
active: [1] 26.6 µM | [2] 13.3 µM

CCCCCCC/C=C/C=O
inactive: [1] | [2] | [3] | [4] | [5] | [6] | [7] | [8] | [9] | [10] | [11] | [12] | [13] | [14] | [15] | [17] | [18]

CC1=C(C(=O)OC(C)C)C(c2cccc([N+](=O)[O-])c2)C(C(=O)OC2CN(C(c3ccccc3)c3ccccc3)C2)=C(N)N1 (stereo not given)
active: [1] 8.41 µM | [10] 11.2 µM
inactive: [2] | [3] | [4] | [5] | [6] | [7] | [8] | [9] | [11] | [12] | [13] | [14] | [17] | [18]

CC(C)=CCC/C(C)=C/C=N/O
inactive: [1] | [2] | [3] | [4] | [5] | [6] | [7] | [8] | [9] | [10] | [11] | [12] | [13] | [15] | [17] | [18]

CCC1CCC(CCC(=O)O)C1 (stereo not given)
inactive: [1] | [2] | [3] | [4] | [5] | [6] | [7] | [8] | [9] | [10] | [11] | [12] | [14] | [19] | [15] | [17] | [18]

Cc1cc(SC2=C(O)C[C@@](CCc3ccc(N)cc3)(C(C)C)OC2=O)c(C(C)(C)C)cc1CO
inactive: [1] | [2] | [3] | [4] | [5] | [6] | [7] | [8] | [9] | [10] | [11] | [12] | [13] | [14] | [15] | [17] | [18]

Nc1cc(Cl)c(O)c(Cl)c1
inactive: [1] | [3] | [4] | [5] | [6] | [7] | [8] | [9] | [10] | [11] | [12] | [13] | [14] | [17]
active: [2] 54.5 µM

CCC(Cc1ccccc1)(C(=O)c1ccc(N2CCOCC2)cc1)N(C)C (stereo not given)
inactive: [1] | [3] | [4] | [5] | [6] | [7] | [8] | [9] | [10] | [11] | [12] | [14] | [15] | [17]
active: [2] 68.6 µM

CCN1CCCC1CN (stereo not given)
inactive: [1] | [2] | [3] | [4] | [5] | [6] | [7] | [8] | [9] | [10] | [11] | [12] | [13] | [20] | [19] | [15] | [16] | [17] | [18]

C[Si](NC1CCCCC1)(NC1CCCCC1)NC1CCCCC1
inactive: [1] | [2] | [3] | [4] | [5] | [6] | [7] | [8] | [9] | [10] | [11] | [12] | [13] | [15] | [18]

CN(C[C@@H](CC[N+]12CCC(C3CCCCC3)(CC1)CC2)c1ccc(Cl)c(Cl)c1)C(=O)c1cc(C(F)(F)F)cc(C(F)(F)F)c1
inactive: [3] | [4] | [5] | [6] | [7] | [10] | [11] | [14]
active: [1] 61.1 µM | [2] 24.3 µM | [8] 36.3 µM | [9] 40.8 µM | [13] 0.0942 µM

CCCCCCCCCCCCCC(=O)OCC
inactive: [1] | [2] | [3] | [4] | [5] | [6] | [7] | [8] | [9] | [10] | [11] | [12] | [13] | [20] | [19] | [15] | [16] | [17] | [18]

CCCCCN=C(N)N/N=C/c1c[nH]c2ccc(OC)cc12
active: [1] 6.68 µM | [10] 15.8 µM | [11] 0.0326 µM
inactive: [2] | [3] | [4] | [5] | [6] | [7] | [8] | [9] | [13] | [14]

CCCOC(=O)c1ccc(C(=O)OCCC)nc1
inactive: [1] | [2] | [3] | [4] | [5] | [6] | [7] | [8] | [9] | [10] | [11] | [12] | [14] | [15] | [18]

CCCCCCCCCCCCCCCC/C=C/C1CC(=O)OC1=O (stereo not given)
inactive: [1] | [2] | [3] | [4] | [5] | [6] | [7] | [8] | [9] | [10] | [11] | [12] | [13] | [20] | [19] | [17] | [18]

COCCCCCCCCOCCC[Si](C)(O[Si](C)(C)C)O[Si](C)(C)C
inactive: [2] | [3] | [4] | [5] | [6] | [7] | [8] | [9] | [10] | [11] | [12] | [14] | [15] | [16] | [18]
active: [1] 61.1 µM

C=CC(=O)OCC(CO)(COCC(COC(=O)C=C)(COC(=O)C=C)COC(=O)C=C)COC(=O)C=C
inactive: [3] | [4] | [5] | [6] | [7] | [11] | [12] | [13] | [14] | [17]
active: [1] 4.28 µM | [2] 2.4 µM | [8] 3.2 µM | [9] 35.9 µM | [10] 14.3 µM | [16] 30.3 µM | [18] 27 µM
